± gives the standard deviation.
The sequences below were run on EfPiwi piRISC loaded with L1MC piRNA (26 nt) (assay: pre-steady-state target cleavage rate (min^-1); auxiliary factor: 500 nM Ephydatia muelleri Gtsf1; guide: L1MC piRNA 5'p-UAACUAAAUACUAUGCAAGCUGUAGG; MIWI and MILI are mouse PIWI proteins and EfPiwi is from a freshwater sponge; tags in brackets are library labels; higher = faster piRNA-guided slicing of the target).
Method: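 Cleave-'n-Seq: a library of target RNAs (target site in constant flanks) at […] was incubated with 1 nM active freshwater sponge Ephydatia fluviatilis Piwi piRISC (synthetic 5'-monophosphorylated piRNA guide) with or without 500 nM EmGtsf1 at 33 °C for 1 min to 16 h. Uncleaved targets were sequenced and the pooled three trials fitted to a burst-and-steady-state model to give the pre-steady-state cleavage rate (min^-1). Sequence is the target site only. Fits with R² ≤ 0 are excluded.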

| Sequence | pre-steady-state target cleavage rate |
| --- | --- |
| UCCUGGUACAGGUUGCAUUGUAUUUAGUUA | 0.0047 ± 0.0018 |
| UCCUCCUUCAGCUUGCAUAGUAUUUAGUAA | 0.012 ± 0.005 |
| UCCUGGUACAGCUUGCAUUGUAAUUAGUUA | 0.00313 ± 0.0023 |
| UCCUGCUACAGCUUGCAUAGUAAAUAGUAA | 0.00351 ± 0.0022 |
| UCCUCCUACAGCUUGGAUAGUAUUUAGUAA | 0.00895 ± 0.0035 |
| UCCUCCUACACCUUGCAUAGUAUAUAGUUA | 0.00711 ± 0.0039 |
| UCCUCCUACAGCUUGCAUAGUAUGUUAGUUA | 0.00459 ± 0.0021 |
| UCCUGGAUGUGCCUUGCAUAGUAUUUAGUUA | 0.0886 ± 0.031 |
| UCCUGGAUGUCGAUGCAUAGUAUUUAGUUA [g2:g17:cont:t1A] | 0.00648 ± 0.0023 |
| UCCUGGAACAGCUUGCAUAGUUUUUAGUUA | 0.00683 ± 0.0019 |
| UCCUCCUACAGCUUGCAUUGUAAUUAGUUA | 0.00753 ± 0.0034 |
| UCCUGGAUCACGAUGCAUAGUAUUUAGUUA | 0.0115 ± 0.004 |
| UCCUCCUACAGCUUGCAUAGAAUUUAGUUA | 0.0078 ± 0.0023 |
| UCCUGGAACAGCAUGCAUACUAUUUAGUUA | 0.00762 ± 0.0026 |
| UCCUCCUACAGCUUGCAUAGUAUUAUGUUA | 0.0049 ± 0.0026 |
| UCCUCCUACAGCUUGCAUUGUAUUUAGAAA | 0.00363 ± 0.0015 |
| UCCUGCUAGAGCUUGCAUAGUAUUUUCAAA | 0.00315 ± 0.0025 |
| UCCUGGAUGUCCUAUGCAUAGUAUUUAGUUA | 0.00508 ± 0.0022 |
| UCCUGGUACAGCUAUGCAUAGUAUUUAGUUA | 0.0292 ± 0.0094 |
| UCCUGGAUCAGCUUUGCAUAGUAUUUAGUUA | 0.103 ± 0.023 |

| Sequence | pre-steady-state target cleavage rate |
| --- | --- |
| UCCUGCUACAGCUUGCUUAGAAUUUAGUUA | 0.00357 ± 0.0018 |
| UCCUGGAUCAGCUUGCAUAGUAUUGAGUUA | 0.00662 ± 0.0024 |
| UCCUGGAUCAGCUUCGAUAGUAUUUAGUUA | 0.00503 ± 0.0041 |
| UCCUGGAUGAGCUUGCAUUGUAUUUAGUAA | 0.00311 ± 0.0025 |
| UCCUGCUACAGCUUGCUUAGUAUUUAGAAA | 0.00409 ± 0.0022 |
| UCCUGGAACAGCUUGCAUAGAAUUUAGUUA | 0.0051 ± 0.0017 |
| UCCUGGAACUGCUUGCAAAGUAUUUAGUUA | 0.0228 ± 0.008 |
| UCCUGGAUGAGCUAGCAUAGUAUUAAGUUA | 0.00293 ± 0.0024 |
| UCCUGGAACAGCUUGCUUAGUAUUUAGUAA | 0.00393 ± 0.0022 |
| UCCUGGAUGAGCUUGAAUAGUAUUUAGUUA | 0.00419 ± 0.0027 |
| UCCUGCUACAGCUUUCAUAGUAUUUAGUUA | 0.00701 ± 0.0022 |
| UCCUGGAUCAGCUUGCAUAGUAUUUAAGUUA | 0.00608 ± 0.0023 |
| UCCUUCUACAGCUUGCAUAGUAUUUAGUUA | 0.119 ± 0.035 |
| UCCUCGAUCAGCUUGCAUAGUAUUUAGUAA | 0.00989 ± 0.0033 |
| UCCUGCUACAGCUUGCAUAGCAUUUAGUUA | 0.00521 ± 0.0016 |
| UCCUGCUUCAGCUUGCAUAGUAUUUAGAAA | 0.00434 ± 0.0021 |
| UCCUCCUACAGCAUGCAUAGUAUUAAGUUA | 0.00654 ± 0.0033 |
| UCCUGGAUGAGCUUGCAAAGUAUUUAGAAA | 0.00395 ± 0.0031 |
| UCCUGGAUGUGCUUGCAUAGUAUUUAGAUUA | 0.00327 ± 0.0022 |
| UCCUGGAACAGCAUGCAUAGUAUUUAGAUA | 0.00441 ± 0.0022 |

— the supplement of paper PMC10338343
